Only some compounds are listed: those with a hit (about 9.2% of all), similar ones and a draw of the others.
FLuc counter – counter-screen for miR-21 project: firefly luciferase inhibitors or activators. Potency, µM (highest dose often 57.5 µM), inactives show at the highest dose activity change, negative = inhibition, most hits filed as inhibitors. hit rate 6.9% among 360,000. P08659. purified FLuc, Km substrates, luminescence inhibition;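 also: plate controls were vehicle for no effect and reference inhibitor for full effect; nearly all actives have a fitted effect of over 55% in size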
Target sequence (P08659 whole entry, looked up): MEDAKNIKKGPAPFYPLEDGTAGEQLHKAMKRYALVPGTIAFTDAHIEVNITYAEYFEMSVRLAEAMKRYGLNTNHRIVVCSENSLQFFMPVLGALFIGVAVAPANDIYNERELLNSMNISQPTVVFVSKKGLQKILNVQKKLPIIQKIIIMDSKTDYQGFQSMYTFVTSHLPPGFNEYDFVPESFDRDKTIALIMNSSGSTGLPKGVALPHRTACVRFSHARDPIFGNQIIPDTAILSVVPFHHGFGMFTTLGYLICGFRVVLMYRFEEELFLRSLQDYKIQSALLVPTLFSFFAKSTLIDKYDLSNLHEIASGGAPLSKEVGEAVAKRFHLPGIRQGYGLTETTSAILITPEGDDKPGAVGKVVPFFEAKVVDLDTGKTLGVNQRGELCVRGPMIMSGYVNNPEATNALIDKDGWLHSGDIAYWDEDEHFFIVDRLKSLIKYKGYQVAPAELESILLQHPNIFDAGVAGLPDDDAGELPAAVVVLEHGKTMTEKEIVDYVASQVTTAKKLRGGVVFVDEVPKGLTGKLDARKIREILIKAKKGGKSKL
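Biochemical qHTS of compounds, final roughly 60 µM downward over six points, against 10 nM purified firefly luciferase using Km concentrations of substrates (10 uM D-luciferin, 10 uM ATP) in Tris acetate pH 7.5 buffer; luminescence output.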
ELG1 DNA repair – ELG1-dependent DNA repair inhibition. HEK293T ELG1-luciferase reporter, luminescence, 16 h; DNA damage induced by 5-fluorouridine. Potency, µM (titrated, usually from 46.1 µM), for inactives: top-dose activity change, negative = inhibition, hits mostly inhibitors. hit rate 2.3% among 330,000; also: % is scaled to controls: 0 for no effect and ±100 for the full control effect; nearly all actives have a fitted effect of over 55% in size
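5-Fluorouridine DNA damage + compound/DMSO, 2,000 cells/well, 16 h, 37 °C/5% CO2. ONE-Glo, 30 min RT, luminescence. Readout = decrease in reporter signal.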
Rab9 promoter act – activators of Rab9 promoter; hit rate 2.8% among 320,000; AID 485297; Potency, µM (titrated, usually from 9.22 µM), for inactives: at the top dose activation, negative = inhibition, most hits filed as activators; Huh7 Rab9 promoter-luciferase reporter, luminescence, 24 h; also: % of control where 0% means no effect; nearly all actives have a fitted effect of over 60% in size
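Luminescence from Amplite-detected luciferase (10 minutes, ambient) reports Rab9 promoter activation. Before that, stable Rab9-luciferase Huh7 cells (1500/well, reduced-serum OP-MEM I plus 10% FBS) were exposed to compound for 24 hours at 37C.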
NPC1 promoter act – activators of NPC1 promoter | Huh7 NPC1 promoter luciferase reporter, 24 h | Potency, µM (titrated, usually from 9.22 µM), for inactives: top-dose activation, hits mostly activators | hit rate 2.4% among 320,000 | AID 485313; also: % of control where 0% means no effect; nearly all actives have a fitted effect of over 60% in size
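Compounds in DMSO were transferred onto Huh7 NPC1-luciferase reporter cells pre-incubated 2 h; after 24 h at 37 °C, Amplite reagent was dispensed and luminescence recorded 10 min later.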
ELG1 genotox – inducers of genotoxicity in HEK293T ELG1-luciferase cells; Potency, µM (titrated, usually from 46 µM), for the others: at the highest dose activity change, positive = activation, most hits filed as activators; hit rate 1.3% among 330,000; AID 504466; HEK293T ELG1-luciferase reporter, luminescence, 16 h; also: % of control where 0% means no effect; nearly all actives have a fitted effect of over 60% in size
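After overnight (16 hr) compound treatment at 37 °C, ELG1-luciferase HEK293T cells were lysed with ONE-Glo; luminescence quantified 30 min later at room temperature.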
SMN2 splice up – enhancers of SMN2 splice variant expression. HEK293 SMN2-luciferase splicing reporter, luminescence, 30-36 h. Potency, µM (doses to about 46.1 µM), for inactives: at the highest dose activity change, positive = activation, actives largely listed as activators. hit rate 2.8% among 210,000; also: % of control where 0% means no effect; nearly all actives have a fitted effect of over 55% in size
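HEK293 cells carry an SMN2 minigene-luciferase reporter in which exon 7 inclusion puts luciferase in frame. Cells were seeded at 2000 cells/well, attached for 10-12 hours, then exposed to compounds for 30-36 hours at 37C before ONE-Glo luminescence.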
* marks the source's active call; other numbers are inactive results; ? = inconclusive; nt = not tested or not shown; [ ] = another dose, or the depositor's remark. Calls follow the shape of the dose curve; as a rule, active = well fitted curve in the direction sought with a large enough effect; inconclusive = small, poorly fitted or top-dose-only effect, or another doubt; inactive = no such curve, though single readings can be large; an effect the other way counts as inactive or inconclusive. Potency is read from the fitted curve at half-maximal effect.

SMILES	FLuc counter	ELG1 DNA repair	Rab9 promoter act	NPC1 promoter act	ELG1 genotox	SMN2 splice up
c1ccc(CCNc2nc(-c3ccccn3)cs2)cc1	6.75µM*	?	2µM*	3.55µM*	?	?
COc1ccc(N2Cc3ccc(C(=O)N/N=C\c4ccc(O)cc4O)cc3C2)cc1	15.1µM*	?	?	?	10.6%	nt
CCOC(=O)C(C)(C)N(Cc1ccc(C)cc1)S(=O)(=O)c1ccc(Cl)c([N+](=O)[O-])c1	-0.1%	?	-0.3%	-2.7%	-6.3%	-9.5%
Cc1ccc(C(=O)CSc2nnnn2C(C)C)c(C)c1	0.675µM*	?	2.82µM*	2.82µM*	?	0.794µM*
CCN(CC)C(=O)c1nc[nH]c1C(=O)N(CC)CC	-2.0%	14.5%	3.6%	1.3%	3.5%	nt
CC(=O)c1cccc(NC(=O)Nc2ccc3c(c2)OCO3)c1	4.78µM*	?	2.51µM*	3.55µM*	2.3%	nt
CO[C@]1(NC(=O)C(C(=O)O)c2ccc(O)cc2)C(=O)N2C(C(=O)O)=C(CSc3nnnn3C)COC21 (stereo partly specified)	nt	nt	nt	nt	nt	0.7%
CCCCCCCCCCOC(=O)Cn1c(COc2ccccc2C)[n+](C)c2ccccc21	0.6%	?	-5.6%	-5.9%	-10.2%	nt
Clc1ccc(-c2nnc3sc(-c4ccc(Br)o4)nn23)c(Cl)c1	7.2%	8.7%	-6.3%	-3.0%	1.3%	-2.6%
Cc1c(C(=O)NCc2ccc3c(c2)OCO3)oc2ccc(S(=O)(=O)N3CCC(C)CC3)cc12	2.2%	8.2µM*	-12.3%	-10.0%	-4.3%	-49.0%
Cc1ccnc(NC(=O)COc2ccc3c(c2)CCC3)c1	0.213µM*	?	2.51µM*	3.16µM*	2.06µM*	nt
CCOc1ccc(OCCC(=O)N2CCc3cc(OC)c(OC)cc3C2)cc1	-3.1%	-9.4%	-3.4%	0.6%	-2.6%	nt
N#C/C(C(N)=O)=c1/ccc2c(c1)N1C3=C(CCCC3)CC3CCCCC31N=2 (stereo unspecified)	8.49µM*	20.6µM*	-5.9%	-9.9%	-28.1%	-14.6%
COc1ccc2nc(C)c3cc(C)oc3c2c1	-1.8%	3.2%	-13.8%	-2.7%	-3.8%	-12.8%
CCCCC(=O)Nc1sc2c(c1-c1nc3ccccc3s1)CCN(C(C)=O)C2	0.0%	18.4µM*	-9.8%	-10.3%	-32.5%	12.1%
Nc1c(-c2ccc(Cl)cc2)cnc2c(-c3ccccc3)cnn12	0.477µM*	?	1.26µM*	0.316µM*	1.64µM*	nt
O=C(Oc1cccc(Cl)c1)N1CCOCC1	-1.9%	-2.9%	-1.1%	0.0%	-1.4%	nt
COc1cc(CCC(=O)OCC(=O)NCCc2ccc(S(N)(=O)=O)cc2)cc(OC)c1OC	nt	0.0%	nt	nt	1.3%	nt
Cc1ccc(C(=O)CC2(O)C(=O)N(Cc3ccccc3)c3ccccc32)c(C)c1 (stereo unspecified)	19µM*	nt	nt	nt	nt	-20.6%
O=C(/C=C/c1ccc(Br)cc1)NC(=O)c1ccccc1O	0.379µM*	?	1.78µM*	3.55µM*	?	22.4µM*
COc1cccc(C(=O)Nc2cccc(NC(=O)c3cccs3)c2)c1	21.3µM*	?	0.3%	0.6%	-1.5%	nt
COc1cc(C(C)=O)ccc1OCC(=O)Nc1ccccc1N1CCCCC1	2.8%	5.17µM*	0.8%	-12.0%	-43.2%	nt
O=C(NC1CC1)c1cc2ccccc2o1	?	11.5%	11.1%	11.5%	10.9%	nt
CC(C)(C)C(=O)/C(=C/c1ccc(Cl)cc1)n1cncn1	0.5%	?	-41.3%	-26.3%	-13.0%	nt
CSc1ccc(/C=N/Nc2nc(C)cc(=O)[nH]2)cc1	?	?	25.7%	16.1%	9.9%	23.4%
SMILES	FLuc counter	ELG1 DNA repair	Rab9 promoter act	NPC1 promoter act	ELG1 genotox	SMN2 splice up
O=C(NC(=S)Nc1cccc(O)c1)c1ccco1	10.7µM*	?	?	?	?	nt
COc1ccccc1Oc1ccc2c(c1)C(=O)N(c1ccccc1)C2=O	9.53µM*	-1.2%	0.9%	-6.4%	-0.7%	-14.9%
Nc1cccn2c(-c3ccc(Cl)c(Cl)c3)cnc12	3.01µM*	?	3.16µM*	?	?	3.55µM*
Cc1ccc2nc(-c3ccc(NC(=O)C(F)(F)F)cc3)sc2c1	0.477µM*	nt	nt	nt	nt	2.9%
O=c1[nH]cnc2cc(-c3ccccc3)sc12	12µM*	?	?	3.55µM*	?	?
Cn1c(=O)c2c(nc(Cc3ccccc3)n2CC(=O)O)n(C)c1=O	nt	nt	nt	nt	nt	-10.3%[9.22 µM]
CCc1ccccc1NC(=O)NC1CCCCC1	2.6%	?	11.3%	7.9%	-3.2%	15.8%
COc1ccc(-c2cc(=Nc3ccc(C)cc3)c3ccccc3o2)cc1	-0.5%	?	-33.2%	-6.5%	-8.9%	-20.0%
O=C(NCCCN1CCOCC1)c1cc2c([nH]c3ccccc32)c(-c2cccc(Br)c2)n1	5.1%	1.64µM*	-2.1%	-0.9%	-12.3%	nt
CC1CCC/C(=C\Nc2ccccc2C(=O)O)C1=O (stereo unspecified)	23.9µM*	?	0.1%	19.5%	12.2%	13.5%
O=C(Nc1ccc(OCc2ccccc2)cc1)c1ccccc1	1.2%	?	?	?	16.4%	?
CCOC(=O)N1CCN(C(=O)c2cn(C)c(=O)c3c2c2ccccc2n3C)CC1	0.9%	?	-6.2%	-1.1%	1.3%	-4.4%
COc1ccc(NC(=O)N(Cc2cc3ccc(OC)cc3[nH]c2=O)CC2CCCO2)cc1 (stereo unspecified)	?	10.3µM*	-10.8%	-15.3%	-4.0%	-4.7%
COc1cc(-c2nnc3n2N=C(c2ccccc2)CS3)cc(OC)c1OC	-1.2%	9.2µM*	-12.2%	-24.6%	-14.7%	1.7%
CCCCOC(=O)c1c(N)n(-c2ccc(OC)cc2OC)c2nc3ccccc3nc12	-3.6%	nt	nt	nt	nt	1.8%
Cc1cccc(OCC(=O)OCC(=O)Nc2sccc2C(N)=O)c1	nt	4.7%	nt	nt	0.2%	nt
CCC(=O)n1nc(-c2ccc(Cl)cc2)nc1NCc1ccccc1	-1.8%	?	?	17.7%	20.6µM*	11.1%
Nc1c(C(=O)Nc2ccc(Cl)cc2)oc2ccccc12	2.69µM*	?	2.51µM*	1.41µM*	2.31µM*	23.7%
O=C(Cc1ccccc1)Nc1nnc(-c2cccs2)s1	-1.3%	?	?	?	?	?
CCOc1ccccc1NC(=O)C1CCCN1S(=O)(=O)c1ccccc1C(F)(F)F (stereo unspecified)	2.7%	-24.5%	0.1%	0.0%	-7.8%	nt
CN1CCC(Oc2ccc(Sc3ccccc3)cc2)CC1	12µM*	?	21.2%	18.3%	?	5.9%
Nc1ccccc1SCC(=O)Nc1nccs1	-0.9%	18.4%	-1.9%	-6.6%	-3.5%	nt
COc1cc(Nc2nc3ccccc3nc2NS(=O)(=O)c2ccc([N+](=O)[O-])cc2)cc(OC)c1OC	-6.7%	16.4µM*	-28.9%	-14.0%	-9.4%	nt

Compound activity (PubChem)
